Where “and” joins values, the source holds several entries; their conditions need not be identical. Equal entries are not always repeated. Results filed as inconclusive are left out. Some structures have more than one record in an assay (separate samples or runs), and their calls can disagree. Calls of active or inactive are those of the source. Unless noted, calls follow the shape of the full dose curve. Bounds are passed on as bounds.

The nature of test [1]: AP1 Signaling Pathway (AID 357; active = well fitted curve in either direction with a large enough effect, not every such curve was filed as active;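 also: ME-180 reporter cells stimulated with EGF at its EC50 level; % is scaled to controls: 0 for no effect and ±100 for the full control effect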). Put shortly: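 First, ME-180 AP-1-bla cells were cultured overnight at 37 °C in low-serum Opti-MEM. Next, titrated compounds with EC50 EGF were incubated 5 hours. Finally, CCF4 was added for 2.5 hours and the 460/530 nm ratio recorded.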
For test [2], the target named is Cytochrome P450 1A2 (Homo sapiens) (UniProt P05177). In words: p450-cyp1a2 (AID 410). Also: potency is read from the fitted curve at half-maximal effect.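 As to activity change, negative = inhibition: -100% = full effect of reference inhibitor.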 Put shortly:
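20nM CYP1A2, 100uM Luciferin-ME (=Km), 100mM KPO4; cpd 10 min RT; +NADPH regen, 60 min RT; stop/detect 20 min; luminescence. Normalized to furafylline 57 uM = full inhibition.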

Test [3] in a line: NFAT Signaling Pathway (AID 444; active = well fitted curve in either direction with a large enough effect, not every such curve was filed as active;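 also: carbachol stimulus at about its EC50 of 1 µM final; % is scaled to controls: 0 for no effect and ±100 for the full control effect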). Conditions: Jurkat NFAT-bla M1, carbachol, beta-lactamase ratio, 5 h. Put shortly: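 Jurkat cells carrying an NFAT-driven β-lactamase reporter and co-transfected muscarinic M1 receptor were treated with compound plus carbachol (1 uM final, an EC50 level) for 5 h at 37 °C. CCF4 loading followed for 1 h at RT; 460/530 nm ratio gave %activity.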

Test [4] in a line: Stat Signaling Pathway (AID 446; active = well fitted curve in either direction with a large enough effect, not every such curve was filed as active;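 also: ME-180 cervical cancer cells given 40 pM IL-6 alongside compound; SIE-controlled beta-lactamase reporter measured as 460/530 nm FRET emission ratio; % is scaled to controls: 0 for no effect and ±100 for the full control effect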). Put shortly: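 Emission at 460 and 530 nm (excitation 405 nm) reports SIE-controlled beta-lactamase in ME-180 cells. Cells received compound with 40 pM IL-6 for 5 hrs at 37 C; data scaled between 300 pM IL-6 and 125 nM JAK-inhibitor controls.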
Test [5] concerns the target Glucocorticoid receptor (Homo sapiens) (UniProt P04150). In words: GR-GFP Redistribution (AID 450;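 active = compounds whose dose series gives a full or clear partial fitted curve of increased nuclear translocation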; also: potency is read from the fitted curve at half-maximal effect). Conditions: U2OS GR-GFP nuclear translocation, laser cytometry, 2 h.
For test [6] the target is unchanged. As to the kind of experiment: GR-EFC Redistribution (AID 451). Also: potency is read from the fitted curve at half-maximal effect. Conditions: CHO-K1 GR-EFC translocation, beta-gal luminescence, 2 h. Put shortly: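 CHO-K1 cells stably expressing nuclear-localized β-gal enzyme acceptor and GR fused C-terminally to the enzyme donor fragment; ligand-driven nuclear translocation restores β-gal by complementation. Compounds titrated up to 46 uM final, 2 h at 37 °C; luminescence read.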

The target of test [7] is 3',5'-cyclic-AMP phosphodiesterase 4B (Homo sapiens) (UniProt Q07343). As to the kind of experiment: qHTS Assay for Inhibitors of PDE-IV (AID 607; active = well fitted activation curve with a large enough effect in the main read-out, with a control signal flat, not every such curve was filed as active; also: % of control where 0% means no effect). Put shortly: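 The readout is membrane depolarisation from a cAMP-sensing CNG channel, detected with a potential dye at ex 535/em 590. Cells were HEK293-derived (endogenous PDE-IV) at 1000 cells/well, titrated up to 22.9 uM final.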
Sequence of 3',5'-cyclic-AMP phosphodiesterase 4B (Homo sapiens) (Q07343 whole entry, looked up): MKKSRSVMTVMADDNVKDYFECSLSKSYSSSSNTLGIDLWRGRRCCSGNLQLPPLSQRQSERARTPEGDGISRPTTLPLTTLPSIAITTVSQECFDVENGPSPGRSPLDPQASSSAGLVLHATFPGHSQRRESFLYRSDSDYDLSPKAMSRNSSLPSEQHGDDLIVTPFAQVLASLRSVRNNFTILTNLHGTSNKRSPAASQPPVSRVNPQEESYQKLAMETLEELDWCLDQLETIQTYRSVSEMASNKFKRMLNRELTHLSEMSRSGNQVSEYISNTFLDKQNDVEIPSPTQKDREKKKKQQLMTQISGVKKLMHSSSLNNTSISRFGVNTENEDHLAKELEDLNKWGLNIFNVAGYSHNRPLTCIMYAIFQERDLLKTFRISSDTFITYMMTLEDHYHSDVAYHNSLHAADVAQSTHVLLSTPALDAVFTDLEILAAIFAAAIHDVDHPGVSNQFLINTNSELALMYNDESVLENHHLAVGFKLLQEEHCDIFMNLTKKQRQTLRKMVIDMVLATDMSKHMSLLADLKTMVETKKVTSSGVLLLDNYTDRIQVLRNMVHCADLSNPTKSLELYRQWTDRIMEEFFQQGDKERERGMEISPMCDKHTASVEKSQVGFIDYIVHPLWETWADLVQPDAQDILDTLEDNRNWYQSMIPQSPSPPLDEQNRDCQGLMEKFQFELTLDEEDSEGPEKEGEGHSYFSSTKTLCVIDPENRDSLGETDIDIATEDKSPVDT

Test [8] is described as follows: Cell Viability - Jurkat (AID 426;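 active = dose-dependent loss of cell ATP signal giving a full or clear fitted curve, ranked by lower potency value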; also: potency is read from the fitted curve at half-maximal effect). Conditions: qHTS. Put shortly: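 Luminescent ATP read-out (CellTiter-Glo, 20 min at room temperature) after 40 hr compound exposure at 37 °C of Jurkat E6-1 cells, 5000/well. Decreased ATP taken as cytotoxicity; AC50 from standard Hill equation.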
A short description of test [9]: Cell Viability - Hek293 (AID 427;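 active = compounds whose dose-response curve shows a full or clear partial loss of cell viability, called from curve shape rather than a numeric limit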;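 also: potency is read from the fitted curve at half-maximal effect; cells exposed to compound for 40 hours at 37 °C before reading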). To be noted: qHTS. Put shortly: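 qHTS, human embryonic kidney (adenovirus-transformed) cells; 40 hr cpd, 37 °C; CellTiter-Glo ATP luminescence. Norm: DMSO = 0, 100 uM tamoxifen = 100% inhibition. Hill-fit AC50.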
Test [10] can be described thus: Cell Viability - HepG2 (AID 433). Also: potency is read from the fitted curve at half-maximal effect. Conditions: qHTS. Put shortly: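 HepG2 cells, 1500 per well, treated 40 hr at 37 °C in complete medium; viability from intracellular ATP by CellTiter-Glo luminescence. Normalized to DMSO and 100 uM tamoxifen; AC50 from Hill fit of qHTS concentration-response.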
Test [11] is described as follows: Cell Viability - MRC5 (AID 434).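 Also: potency is read from the fitted curve at half-maximal effect; potency reflects cytotoxicity seen as loss of intracellular ATP.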 Conditions: MRC5 lung fibroblast viability, qHTS. Put shortly: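 Decrease in intracellular ATP, quantified by luciferase light output, reflects compound toxicity toward MRC5 cells exposed for 40 hr in complete culture medium. Concentration-response curves, scaled between DMSO and 100 uM tamoxifen, gave AC50 values.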
Test [12] can be described thus: Cell Viability - SK-N-SH (AID 435). Also: potency is read from the fitted curve at half-maximal effect. To be noted: SK-N-SH neuroblastoma cell viability qHTS. Put shortly:
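SK-N-SH neuroblastoma cells (1500/well) treated 40 h at 37 °C in complete medium; viability read as cellular ATP by CellTiter-Glo luminescence. Normalized to DMSO and 100 uM tamoxifen; AC50 from Hill fits of qHTS concentration-response.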

Test [13] is described as follows: Cell Viability - N2a (AID 540; active = well fitted curve in the direction sought with a large enough effect; an effect the other way counts as inactive or inconclusive; also: nearly all actives have a fitted effect of over 45% in size; also: potency is read from the fitted curve at half-maximal effect;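 as to activity change, negative = cytotoxicity: plate controls were DMSO alone for no effect and tamoxifen control for full effect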). To be noted: N2a mouse neuroblastoma cell viability; activity change, negative = cytotoxicity: at 92.2 µM (top of the series). Put shortly:
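N2a mouse neuroblastoma, 1500 cells/well, 5 hr settle; compound 40 hr, 37 °C; CellTiter-Glo 20 min RT; luminescence; Hill-fit AC50.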

Test [14] can be described thus: Cell Viability - HUV-EC-C (AID 542; active = well fitted curve in the direction sought with a large enough effect; an effect the other way counts as inactive or inconclusive; also: nearly all actives have a fitted effect of over 35% in size; also: potency is read from the fitted curve at half-maximal effect; as to activity change, negative = cytotoxicity: % is scaled to controls: 0 for no effect and ±100 for the full control effect). Put shortly:
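Luminescent ATP read-out (CellTiter-Glo, 20 min room temperature) after 40 hr compound treatment of HUV-EC-C cells at 37 °C. Concentration-response data fitted with the standard Hill equation to give AC50; tamoxifen and doxorubicin served as positive controls.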

Test [15] is described as follows: Cell Viability - H-4-II-E (AID 543; active = well fitted curve in the direction sought with a large enough effect; an effect the other way counts as inactive or inconclusive; also: nearly all actives have a fitted effect of over 35% in size; also: potency is read from the fitted curve at half-maximal effect). Put shortly: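 qHTS, rat hepatoma H-4-II-E, 1500 cells/well; 40 hr compound exposure, 37 °C; CellTiter-Glo ATP luminescence after 20 min RT; AC50 by standard Hill fit.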
Test [16] is described as follows: Cell Viability - SH-SY5Y (AID 544; active = well fitted curve in the direction sought with a large enough effect; an effect the other way counts as inactive or inconclusive; also: nearly all actives have a fitted effect of over 55% in size; also: potency is read from the fitted curve at half-maximal effect). Put shortly: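 SH-SY5Y, 1500 cells/well, 5 hr pre-incubation 37 °C; cpd 40 hr 37 °C; CellTiter-Glo 20 min RT; luminescence (ATP) read. qHTS concentration-response, Hill fit → AC50. Tamoxifen, doxorubicin as positive controls.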
The nature of test [17]: Cell Viability - Renal Proximal Tubule (AID 545; active = well fitted curve in the direction sought with a large enough effect; an effect the other way counts as inactive or inconclusive; also: nearly all actives have a fitted effect of over 40% in size; also: potency is read from the fitted curve at half-maximal effect;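 as to activity change, negative = cytotoxicity: 0% = DMSO only and -100% = 100 µM tamoxifen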). Put shortly: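 Rat renal proximal tubule primary cells, 1000/well, exposed to compounds for 40 hr at 37 °C in complete medium; cellular ATP read by CellTiter-Glo luminescence. AC50 from concentration-response fitted with standard Hill equation.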
A short description of test [18]: Cell Viability - Mesenchymal (AID 546; active = well fitted curve in the direction sought with a large enough effect; an effect the other way counts as inactive or inconclusive;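 also: cells exposed to compound for 40 hours before reading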; also: potency is read from the fitted curve at half-maximal effect;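 as to activity change, negative = cytotoxicity: 0% = DMSO only and -100% = 100 µM tamoxifen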). To be noted: mesenchymal cells viability, qHTS; activity change, negative = cytotoxicity: at 91.7 µM (top of the series). Put shortly:
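In this qHTS cytotoxicity format, glomerulus-derived human mesenchymal kidney cells received compound for 40 hr, then luciferase-based ATP quantitation. Concentration-response data were fitted with the Hill equation.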

The nature of test [19]: Cell Viability - BJ (AID 421).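 Also: potency is read from the fitted curve at half-maximal effect; cells exposed to compound for 40 hours at 37 °C before readout.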 Conditions: BJ fibroblast viability, qHTS. Put shortly: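 Cytotoxicity in human BJ foreskin fibroblasts is scored as loss of cellular ATP after a 40-hour exposure, measured by luciferase luminescence. Controls are DMSO and 100 uM tamoxifen.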
A short description of test [20]: Cell Viability - NIH 3T3 (AID 541; active = well fitted curve in the direction sought with a large enough effect; an effect the other way counts as inactive or inconclusive; also: nearly all actives have a fitted effect of over 25% in size; also: potency is read from the fitted curve at half-maximal effect;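 as to activity change, negative = cytotoxicity: plate controls were DMSO alone for no effect and tamoxifen positive control for full effect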). Conditions: NIH 3T3 cell viability, qHTS; activity change, negative = cytotoxicity: at 92.2 µM (top of the series). Put shortly: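 qHTS format; 40 hr compound exposure, 37 °C; CellTiter-Glo luminescence (cellular ATP) read-out after 20 min at RT. Decrease in ATP = cytotoxicity; AC50 from standard Hill fit.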

Sequence of Cytochrome P450 1A2 (Homo sapiens) (P05177 whole entry, looked up): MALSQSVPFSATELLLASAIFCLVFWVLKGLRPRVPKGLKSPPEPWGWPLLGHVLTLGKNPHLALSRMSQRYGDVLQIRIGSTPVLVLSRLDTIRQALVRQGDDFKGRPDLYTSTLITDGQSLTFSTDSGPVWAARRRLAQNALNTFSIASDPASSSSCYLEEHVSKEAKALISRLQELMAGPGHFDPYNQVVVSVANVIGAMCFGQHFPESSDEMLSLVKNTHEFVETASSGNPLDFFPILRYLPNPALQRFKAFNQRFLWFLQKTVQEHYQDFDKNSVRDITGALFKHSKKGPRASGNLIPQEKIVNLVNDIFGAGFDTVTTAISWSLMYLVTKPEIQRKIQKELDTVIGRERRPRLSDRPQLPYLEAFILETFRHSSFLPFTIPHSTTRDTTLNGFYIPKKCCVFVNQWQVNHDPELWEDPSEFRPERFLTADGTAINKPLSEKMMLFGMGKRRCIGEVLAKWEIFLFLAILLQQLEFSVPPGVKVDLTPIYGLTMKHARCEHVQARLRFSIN
Sequence of Glucocorticoid receptor (Homo sapiens) (P04150 whole entry, looked up, the tested form may be a part): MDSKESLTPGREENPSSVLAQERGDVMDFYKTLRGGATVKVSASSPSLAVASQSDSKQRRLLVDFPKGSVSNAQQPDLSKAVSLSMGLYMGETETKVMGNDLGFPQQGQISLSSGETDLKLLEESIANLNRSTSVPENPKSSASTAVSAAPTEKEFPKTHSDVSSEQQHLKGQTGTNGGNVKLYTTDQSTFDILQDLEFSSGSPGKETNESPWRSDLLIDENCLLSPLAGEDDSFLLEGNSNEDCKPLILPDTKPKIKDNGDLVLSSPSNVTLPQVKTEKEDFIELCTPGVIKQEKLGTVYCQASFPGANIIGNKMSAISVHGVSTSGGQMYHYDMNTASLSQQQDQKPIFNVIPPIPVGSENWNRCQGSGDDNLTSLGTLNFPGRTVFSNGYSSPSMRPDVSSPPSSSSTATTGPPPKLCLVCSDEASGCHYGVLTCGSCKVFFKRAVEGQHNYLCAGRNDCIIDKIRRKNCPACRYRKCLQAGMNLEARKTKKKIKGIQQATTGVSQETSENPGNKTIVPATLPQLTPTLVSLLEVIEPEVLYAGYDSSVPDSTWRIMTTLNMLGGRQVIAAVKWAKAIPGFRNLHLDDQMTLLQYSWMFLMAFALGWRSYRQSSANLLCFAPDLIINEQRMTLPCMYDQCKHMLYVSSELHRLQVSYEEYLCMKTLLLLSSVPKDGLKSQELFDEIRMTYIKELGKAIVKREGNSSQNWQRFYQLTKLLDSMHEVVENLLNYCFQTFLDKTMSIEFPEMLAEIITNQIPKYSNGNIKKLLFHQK

Turning to `CCCCCCCCC(=O)NCc1ccc(O)c(OC)c1`, the compound was called inactive in test [1], in [4] and in [7]. Moreover, the Potency in [2] is 12.6 µM (active); in test [5], > 46 µM (inactive); in test [6], > 46 µM (inactive). Further, the activity change, negative = inhibition in test [3] (at 38 µM (top of the series)) was 6.44% (inactive).

`CN(C)C(=S)SSC(=S)N(C)C`: the Potency in test [8] was 12.5 µM (active); in test [9], 14.5 µM (active); in test [10], 66.9 µM (active); in test [11] it was 13.2 µM (active); in test [12] it was 8.36 µM (active); in test [13] it was 5.01 µM (active). Also, the Potency in test [14] was 15.8 µM (active); in test [15], 3.98 µM (active); in test [16], 15.8 nM (active); in test [17], 20 µM (active). The activity change, negative = cytotoxicity in test [18] was -103% (active).

As to `CN1[C@@H]2CC[C@H]1CC(OC(=O)c1cc(Cl)cc(Cl)c1)C2` (stereo not given in full), the outcome in [1], in test [4] and in [7] was inactive. Further, the Potency entry in [2] is “inactive”. Further, the Potency in test [5] and in test [6] was > 46 µM (inactive) in each case.

`COc1ccc(C(=O)N2CCCC2=O)cc1`: the compound was classed as inactive in test [1], in test [4] and in test [7]. Also, the activity change, negative = inhibition in [3] (at 17.2 µM (top of the series)) is -27.3% (inactive); in [3] (at 38 µM (top of the series)) it was 11.8% (inactive). The Potency is > 46 µM (inactive) and > 20.6 µM (inactive) in [5]; > 46 µM (inactive) in [6].

On to `C[N+]1(C)[C@@H]2CC[C@H]1CC(OC(=O)C(CO)c1ccccc1)C2` (stereo not given in full), for which the compound was called inactive in [1] and in test [4]. In addition, in test [3] (at 17.2 µM (top of the series)), the activity change, negative = inhibition was -95.4% (active) and -94.2% (active). In addition, the Potency in test [5] is > 20.6 µM (inactive).

For `C[C@H](N)[C@H](O)c1ccc(O)c(O)c1`, the compound was called inactive in [1], in [4] and in [7]. Moreover, the Potency result in test [2] was “inactive”. Also, the activity change, negative = inhibition is -6.73% (inactive) in test [3] (at 17.2 µM (top of the series)) and 1.06% (inactive) in test [3] (at 38 µM (top of the series)).

On to `C[C@@H]1C[C@@H]([C@H](O)CC2CC(=O)NC(=O)C2)C(=O)[C@@H](C)C1`, for which the Potency in [19] was > 92 µM (inactive); in test [8], 301 nM (active) and 142 nM (active); in test [9] it was 129 nM (active) and 167 nM (active); in [10], > 92 µM (inactive); in test [11] it was > 92 µM (inactive); in test [12] it was > 92 µM (inactive). Further, the Potency is 0.126 µM (active) in [13]; 100 nM (active) and 126 nM (active) in test [20]; 0.1 µM (active) in [14]; 126 nM (active) and 100 nM (active) in [15]; 63.1 nM (active) and inactive in test [16]; 79.4 nM (active) and 50.1 nM (active) in test [18].

Take `CNC(=O)Oc1cccc2ccccc12`: the Potency in test [19], in test [9], in test [10], in test [11] and in test [12] was > 92 µM (inactive) each time. Besides, the Potency result in test [13], in test [14], in [15], in [17] and in test [18] was “inactive” each time.

As for `Oc1c(Br)cc(Br)cc1Br`, the Potency in test [19], in test [9], in [10], in test [11] and in [12] was > 92 µM (inactive) throughout. The Potency result in test [13], in test [20], in [14], in test [15], in test [16] and in test [17] was “inactive” each time. Besides, in test [18], the Potency result is “inactive”.

Turning to `CC(C)[N+](C)(CCC(C(N)=O)(c1ccccc1)c1ccccc1)C(C)C`, the compound was classed as inactive in test [1], in [4] and in [7]. In addition, the Potency result in test [2] is “inactive”. In addition, the Potency in test [5] and in [6] was > 20.6 µM (inactive) each time.

Take `COC(=O)C1=CCCN(C)C1`: the outcome in test [1], in [4] and in test [7] was inactive. Also, in test [2], the Potency result was “inactive”. Further, the Potency in test [5] was > 46 µM (inactive) and > 20.6 µM (inactive); in [6] it was > 46 µM (inactive) and > 20.6 µM (inactive).

Consider `COP(=O)(OC)C(O)C(Cl)(Cl)Cl` (stereo not given), for which the result in [1] and in [4] was inactive. Besides, in [5], the Potency was > 20.6 µM (inactive).

These data come from PubChem BioAssay (NCATS).
